# Assay outcomes deposited in PubChem by several laboratories.
# Sampled rows, rich in hits. Any-hit rate of the full collection: about 6.6%.
# CSC inhib = cancer stem cell viability inhibitors, primary screen, luminescence. inhibition, % at 7.5 µM. actives 1.1% (n = 300,000). cancer stem cell-like cells viability; in the data active means inhibition above about 75%; tested in HMLE shEcad cells
# Gli-Sufu antag = Gli-Sufu pathway antagonists, primary screen, luciferase luminescence, Sufu-KO-LIGHT cells, uHTS; Sufu-KO-LIGHT fibroblasts, Gli luciferase reporter luminescence; inhibition, % at 5 µM; actives 0.74% (n = 340,000); AID 588413, 2011;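 active means inhibition above about 55%, limit read from the data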;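 further: 0% = DMSO-treated cells and 100% = wells with medium but no cells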
# Mdm2-MdmX inh = inhibitors of human Mdm2-MdmX association, primary screen, cell-based, luminescence, split luciferase, SaOS-2, uHTS; inhibition, % at 8 µM; actives 3% (n = 330,000); SaOS-2 split-luciferase Mdm2/MdmX complementation; AID 485346, 2010; Protein Mdm4 (Homo sapiens) + E3 ubiquitin-protein ligase Mdm2 (Homo sapiens), …;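 active means inhibition of at least 50% at 8 µM in the primary screen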
# Target sequence (O15151 whole entry, looked up): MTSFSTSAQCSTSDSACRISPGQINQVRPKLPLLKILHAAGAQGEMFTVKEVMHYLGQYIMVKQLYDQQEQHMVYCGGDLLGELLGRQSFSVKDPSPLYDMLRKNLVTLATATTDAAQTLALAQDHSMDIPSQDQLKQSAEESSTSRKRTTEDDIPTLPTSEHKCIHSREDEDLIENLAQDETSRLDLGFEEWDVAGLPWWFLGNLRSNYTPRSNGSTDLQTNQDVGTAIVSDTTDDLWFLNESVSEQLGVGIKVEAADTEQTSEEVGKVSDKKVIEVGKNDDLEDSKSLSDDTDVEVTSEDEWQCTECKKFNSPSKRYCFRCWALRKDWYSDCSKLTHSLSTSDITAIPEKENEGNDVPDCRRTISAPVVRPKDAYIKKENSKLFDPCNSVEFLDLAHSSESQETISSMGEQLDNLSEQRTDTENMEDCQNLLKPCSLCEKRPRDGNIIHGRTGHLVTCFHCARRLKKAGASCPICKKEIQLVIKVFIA
# Target sequence (Q00987 whole entry, looked up): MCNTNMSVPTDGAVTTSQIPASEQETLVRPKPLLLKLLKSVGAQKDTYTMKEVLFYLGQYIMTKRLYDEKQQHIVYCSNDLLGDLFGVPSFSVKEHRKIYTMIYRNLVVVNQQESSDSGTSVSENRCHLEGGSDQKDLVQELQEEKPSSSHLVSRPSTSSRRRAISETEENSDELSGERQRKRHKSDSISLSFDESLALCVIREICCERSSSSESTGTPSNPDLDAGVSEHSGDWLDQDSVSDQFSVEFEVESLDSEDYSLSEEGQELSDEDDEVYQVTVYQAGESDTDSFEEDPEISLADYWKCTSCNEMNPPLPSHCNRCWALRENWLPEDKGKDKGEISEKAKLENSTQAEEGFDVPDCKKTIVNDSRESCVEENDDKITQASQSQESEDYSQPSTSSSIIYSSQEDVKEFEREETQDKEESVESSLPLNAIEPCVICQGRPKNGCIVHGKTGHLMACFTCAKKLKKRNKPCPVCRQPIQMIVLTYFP
# Beta cell apopt = inhibitors of cytokine-induced beta cell apoptosis, primary screen, luminescence; protection from apoptosis, % (concentration not given with the values); INS-1E cytokine-induced death, ATP luminescence, 48 h; percent of positive-control rescue, neutral wells zero; AID 435005, 2010; actives 0.8% (n = 300,000);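 active means Every replicate reaches about 75%, or at least half do and their mean reaches it too, limit read from the data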;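 further: 0% = cytokine-treated negative control wells and 100% = positive control rescue; higher means more ATP so stronger rescue from cytokine killing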
# MPTP inh = mitochondrial permeability transition pore inhibitors, primary screen, biochemical, isolated mouse mitochondria, absorbance; Ca2+ swelling absorbance, 30 min; inhibition, % at 10 µM; actives 1.4% (n = 360,000); AID 602449, 2012;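 active means inhibition of 50% or more, scaled per plate between neutral and stimulator controls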;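 further: 0% = DMSO wells given calcium and 100% = 1 mM EGTA wells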
# NR3A LBD binder = binders of NR3A ligand-binding domain, primary screen, biophysical, differential scanning fluorimetry, uHTS | Glutamate receptor ionotropic, NMDA 3A (GRIN3A) ligand-binding domain | NR3A LBD differential scanning fluorimetry, Tm shift; 0% = protein alone, 100% = glycine-bound protein | Tm shift relative to glycine control, % at 25 µM | actives 2.5% (n = 340,000) | AID 1259313, 2017;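 active means melting temperature shift of at least 10% of the positive control shift, at one fixed dose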
# An asterisk follows results filed as active; . = no result shown; + = active, no number.
SMILES,CSC inhib,Gli-Sufu antag,Mdm2-MdmX inh,Beta cell apopt,MPTP inh,NR3A LBD binder
CC(=O)C1=C(C)OC(N)=C(C#N)C1c1ccncc1 (stereo unspecified),-12,-17,9,-3,0,11*
CCOC(=O)c1c(N)sc(C(=O)Nc2ccccc2)c1C,12,-136,-204,12,-2,27*
COc1ccc(/C=C2/SC(=S)N(CCCC(=O)Nc3ccccc3C(=O)O)C2=O)cc1,4,10,-7,-9,2,-6
O=C(O)/C=C/c1cn(Cc2ccccc2Cl)nc1-c1ccccc1,-1,3,22,4,-1,-1
O=C(CSC(=S)N1CCCC1)Nc1cc2c(cc1Br)OCCO2,-19,0,-2,-4,-2,-1
Cc1ccccc1CN(C)CC(=O)Nc1ccccc1Oc1ccccc1,.,30,8,-4,0,14*
CCN(C(=O)CN1CCC(C(=O)OC)CC1)c1c(N)n(Cc2ccccc2)c(=O)[nH]c1=O,-12,-7,2,0,-1,2
COc1ccccc1NC(=O)/C=C/c1cc([N+](=O)[O-])ccc1OC(F)F,2,4,34,-1,6,0
CCNc1nc(SCC(=O)Nc2ccc(Cl)c(Cl)c2)nc(N(C)C)n1,-15,21,9,-2,2,10*
CCCCCCNc1nc(Cl)nc(NC(C)(C)CO)n1,6,-5,5,-2,0,6
Cn1cccc1/C=C1\SC(=Nc2cccc(O)c2)NC1=O,50,-45,6,1,3,26*
CCOC(=O)c1c(NC(=O)C2CC2)sc(C)c1CC,-2,4,-10,0,5,11*
COc1cc(N=Nc2cccc(S(N)(=O)=O)c2)c2ccccc2c1N,21,6,.,-30,11,13*
Clc1cccc(CON/C=N/c2ncnc3sccc23)c1,10,24,19,3,1,-4
OCc1cn(-c2ccccc2)nc1-c1ccc(Br)cc1,17,-29,-59,-6,1,34*
Cc1ccc(C2=NNC(=Nc3ccc(F)cc3)SC2)cc1,.,0,.,.,-1,1
Cc1ccc(NCCN(C)C)c2c(=O)c3cc(O)ccc3sc12,.,66*,.,.,3,-2
Cc1ccc(OC(C)C(=O)N2CCN(c3ccccn3)CC2)cc1 (stereo unspecified),.,11,.,.,-1,-1
Cc1ccccc1-c1nnc(SCc2ccc(F)cc2)o1,-3,-30,-25,4,2,13*
c1ccc2c(NCC3CCCO3)nc(N3CCOCC3)nc2c1 (stereo unspecified),-18,9,-4,-2,-2,0
COc1ccc(OC)c(/C=N\NC(=O)c2ccc(-c3ccccc3)cc2)c1,-2,-4,4,0,0,-1
O=[N+]([O-])c1ccc(N/N=C/c2c[nH]c3ccccc23)c(S(=O)(=O)Nc2ccc(Cl)cc2)c1,101*,1,18,12,23,513*
COc1ccc(CCNC(=O)c2ccc(Cl)c(S(=O)(=O)N3CCCC3)c2)cc1,.,7,-15,.,2,-1
CCCn1c(SCC(=O)Nc2ccccc2OC)nnc1-c1ccco1,47,-4,43,-5,0,-2
COc1ccc(-c2c([C@H]3[C@@H]4C=CCC[C@@]4(C)C(=O)N3Cc3ccccc3)ccc3ccccc23)cc1OC,-2,-4,39,14,-3,-1
SMILES,CSC inhib,Gli-Sufu antag,Mdm2-MdmX inh,Beta cell apopt,MPTP inh,NR3A LBD binder
CCc1nc(NC(C)(C)C)c2cnn(-c3ccccc3)c2n1,95*,-16,-10,-1,1,-10
O=C(/C=C/c1ccccc1)Nc1cccc(C(=O)NCCCCc2ccccc2)c1,.,-37,.,.,3,27*
Cc1ccc(S(=O)(=O)c2c(N)n(NC(=O)c3ccccc3C)c3nc4ccccc4nc23)cc1,3,-5,20,-8,11,11*
CCCCOC(=O)c1ccc(NC(=O)/C=C/c2cccs2)cc1,14,.,-23,5,5,19*
O=C(/C=C/c1cc([N+](=O)[O-])ccc1OC(F)F)Nc1cccc2ccccc12,11,-1,12,-3,6,13*
Cc1oc(-c2ccccc2)cc1C(=O)Nc1ccc2ccccc2c1,7,-5,19,.,0,15*
CC(=O)NC(=S)Nc1ccccc1N1CCCCC1,.,21,25,-5,0,13*
COCCOC(=O)c1c(C)oc2ccc(NS(=O)(=O)c3ccccc3)cc12,-6,2,31,5,3,-1
COc1cccc2c1C(=O)c1c(O)c3c(c(O)c1C2=O)CC(O)(C(C)=O)CC3OC1CC(O)C(O)C(C)O1 (stereo unspecified),.,55*,.,.,7,-4
Cc1ccc(Cl)cc1NC(=O)N(C)CCO,-1,3,-26,-7,0,-8
CCCc1nnc(NC(=O)c2nc(S(=O)(=O)Cc3ccc(C)cc3)ncc2Cl)s1,108*,32,35,-18,-3,1
Nc1ccc(C(=O)N/N=C/c2cn(Cc3ccc(F)cc3)c3ccccc23)cc1,2,-2,5,-9,0,16*
Cc1ccc(C(=O)CSc2nc3ccccc3o2)cc1,1,-4,-34,-6,-1,17*
C=CCNC(=O)/C(C#N)=C/c1ccccc1OCc1ccc(C(=O)OC)cc1,.,-5,11,3,1,34*
O=C(Cc1ccccc1)NC(CSSCC(NC(=O)Cc1ccccc1)C(=O)O)C(=O)O (stereo unspecified),.,-9,.,.,-1,36*
CN=C1CC(SC)=C1c1ccc(C)cc1,1,-17,27,-3,-4,19*
COc1ccc(-c2noc(CCC(=O)NCC3CCCO3)n2)cc1 (stereo unspecified),-5,-2,8,-5,0,1
Cc1ccccc1N1CCN(CCC(=O)Nc2ccc(F)cc2)CC1,0,25,5,-1,0,0
Brc1ccc(CNCc2cccs2)cc1,-7,-19,-5,-2,1,3
OC1(c2ccc3c(c2)OCO3)CCN(Cc2ccc(F)cc2)CC1,-13,5,-21,0,-1,0
CCCCN1C(=O)CC2CCOC21C (stereo unspecified),.,.,.,.,1,.
CC(C)COc1ccc(-c2nn(-c3ccccc3)cc2/C=C2/SC(=S)N(CC(=O)O)C2=O)cc1,+,-1,14,-3,-2,3
